Screens deposited in PubChem BioAssay by National Center for Advancing Translational Sciences (NCATS).
KB-V1 cytotox: kills drug-selected multidrug resistant KB-V1 cells | Potency, µM (top dose mostly 46.1 µM), actives largely listed as cytotoxic | KB-V1 MDR cells viability, CellTiter-Glo, 72 h | 400,000 tested, 3.4% active; also: % is scaled to controls: 0 for no effect and ±100 for the full control effect; nearly all actives have a fitted effect of over 60% in size
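qHTS viability screen in drug-selected KB-V1 MDR cells: 72 h compound treatment at 37 degrees C, ATP luminescence end point.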
KB-3-1 tox: KB-3-1 parental cell cytotoxicity | KB-3-1 viability, CellTiter-Glo ATP luminescence, 72 h | Potency, µM (titrated, usually from 46.1 µM), most hits filed as cytotoxic | 400,000 tested, 1.4% active; also: % is scaled to controls: 0 for no effect and ±100 for the full control effect; nearly all actives have a fitted effect of over 60% in size
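Cells are dispensed, compounds pinned in, plates held at 37 °C for 72 h, then CellTiter-Glo is added and luminescence read after 10 minutes. Cell line: parental KB-3-1 in phenol-red-free DMEM, 10% FBS.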
HT1080 IDH1KD tx: toxicity to HT-1080 IDH1 knockdown cells (counter line) | Potency, µM (series often up to 46.1 µM), for inactives: at the top dose activity, negative = toxicity, actives largely listed as cytotoxic | AID 686971 | 360,000 tested, 2% active | HT-1080 IDH1 knockdown viability, ATP luminescence, 48 h;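 also: 0% = DMSO wells and -100% = cell-free medium wells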
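CellTiter-Glo luminescence after 48 h compound exposure at 37 degrees C of IDH1-knockdown HT-1080 cells in 5% FBS RPMI. %Activity scaled between DMSO wells and cell-free media wells, with curves fitted and assigned curve classes.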
TGFb SMAD3 inh: blocks TGF-b signaling; HepG2 CAGA-GFP TGF-b/SMAD3 reporter, GFP fluorescence, 18 h; TGF-beta stimulated, 500 pg/mL final; Potency, µM (titrated, usually from 46.1 µM), without a hit: at the top dose activity, negative = inhibition, actives largely listed as inhibitors; 410,000 tested, 1.2% active; AID 588855; also: % is scaled to controls: 0 for no effect and ±100 for the full control effect; nearly all actives have a fitted effect of over 65% in size
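Read-out: total well GFP (ex488/em500-530) summed from mean per-cell fluorescence. Cells: HEPG2 CAGA-GFP, 1% FBS DMEM, 18 h at 37 degrees C with 500 pg/mL final TGF-beta. Unstimulated wells served as the full-inhibition control; stimulated DMSO wells = 0%.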
HT1080NT lethal: kills 2HG-producing HT-1080-NT fibrosarcoma cells | HT-1080-NT fibrosarcoma viability, CellTiter-Glo ATP luminescence, 48 h | Potency, µM (series often up to 46.1 µM), for inactives: at the highest dose activity, negative = less viability, actives largely listed as cytotoxic | 360,000 tested, 1.6% active;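 also: NT is the 2HG producing partner of a matched IDH1 knockdown line; 0% = DMSO-treated cells and -100% = media-only wells without cells; nearly all actives have a fitted effect of over 55% in size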
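Luminescent CellTiter-Glo readout after 48 hours of compound exposure at 37 degrees C defined viability of HT-1080-NT cells. Activity was normalized to DMSO wells and cell-free media wells; concentration-response curves were fitted and assigned curve classes.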
HepG2 viability: kills HepG2 cells in TGF-b inhibitor counter-screen; HepG2 CAGA-GFP viability, ATP luminescence, 18 h; Potency, µM (doses to about 46.1 µM), for the others: at the highest dose activity change, negative = cytotoxicity, usual class: cytotoxic; 410,000 tested, 0.76% active; AID 588856
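HepG2 CAGA-GFP cells (1000/well, DMEM with 1% FBS) received compound, then TGF-beta at 500 pg/mL final, and were incubated 18 hours at 37 degrees C. Viability was read by CellTiter-Glo luminescence. Media-only wells were set as complete cell-killing and DMSO as no toxicity.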
An asterisk follows results filed as active; i = inactive; ? = inconclusive; · = no result shown. An excerpt weighted towards active compounds, which were near 6.6% of everything screened. Calls follow the shape of the dose curve; as a rule, active = well fitted curve in the direction sought with a large enough effect; inconclusive = small, poorly fitted or top-dose-only effect, or another doubt; inactive = no such curve, though single readings can be large; an effect the other way counts as inactive or inconclusive. Potency is read from the fitted curve at half-maximal effect.

SMILES	KB-V1 cytotox	KB-3-1 tox	HT1080 IDH1KD tx	TGFb SMAD3 inh	HT1080NT lethal	HepG2 viability
Cc1c(C(=O)N(Cc2cccs2)C2CCS(=O)(=O)C2)oc2ccccc12 (stereo not given)	6.5µM*	i	-3%	14%	7%	-5%
CC(C)c1ccc(NC(=O)C2CCN(S(=O)(=O)c3cccc4nsnc34)CC2)cc1	i	i	·	24%	·	-4%
O=S(=O)(c1ccccc1Br)N1CCN(c2nc(-c3ccccc3)nc3ccccc23)CC1	i	i	·	5%	·	7%
COc1cc(C)ccc1OCCSc1nc2ccc(NC(=O)c3ccco3)cc2s1	?	i	·	-15%	·	-26%
COc1ccc(-c2cn3nc(N4CCC(C(=O)Nc5cc(Cl)ccc5C)CC4)sc3n2)cc1	i	i	·	-18%	·	-21%
O=c1c2cc(NC(=S)NC3CCCC3)ccc2nc2n1CCCCC2	21µM*	i	1%	-3%	-7%	-1%
Cc1ccc(C(=O)c2c(C)oc3c2C(=O)C(=O)c2ccccc2-3)cc1	5.2µM*	?	?	?	?	-62%
Cc1cc(-c2ccccc2)nc(N/N=C/c2ccc([N+](=O)[O-])cc2)n1	23µM*	i	-9%	22%	-9%	-2%
O=C1c2ccc(-c3nc4ccccc4o3)cc2C(=O)N1Cc1cccnc1	i	i	0%	7%	29%	7%
CCn1c(SCc2nc3ccccc3[nH]2)nnc1-c1ccccc1OC	i	i	-3%	14%	-1%	1%
N=C1C(c2nc3ccccc3[nH]2)=C(O)CN1c1ccccc1	?	23µM*	-28%	?	-8%	-5%
COC(=O)c1sccc1NC(=O)c1ccc(C)o1	i	i	4%	1%	4%	-30%
CC(=O)NC(C)c1cc(Cl)c2cccnc2c1O (stereo not given)	i	i	·	7.1µM*	·	8.9µM*
COc1ccccc1-c1nnc(NC(=O)c2ccc(S(=O)(=O)N(C)Cc3ccccc3)cc2)o1	5.2µM*	?	?	-1%	?	-24%
CCc1noc(-c2ccc(NC(C)c3ccccc3)c([N+](=O)[O-])c2)n1 (stereo not given)	i	i	·	-35%	·	-4%
COc1ccc(N2CCN(C3CCCN(S(=O)(=O)c4ccccc4)C3)CC2)cc1 (stereo not given)	·	·	-1%	-16%	0%	-8%
C/C(=N\Nc1nc(C)c(C)s1)c1ccc([N+](=O)[O-])cc1	?	?	16µM*	9%	21µM*	-18%
COc1ccc(N2CCN(CCCNC(=O)c3cnn(-c4ccc(F)cc4)c3-n3cccc3)CC2)cc1	?	23µM*	·	-10%	·	-2%
Cc1cc(SCC(=O)c2ccc(O)c(O)c2)n2nc(C)c(-c3ccccc3)c2n1	?	?	9.2µM*	18µM*	8.2µM*	-28%
CCCCC1(CC(=O)OCC)C(=O)N(c2ccccc2)N(c2ccccc2)C1=O	4.6µM*	i	-6%	-4%	-3%	-14%
CCCN(C(=O)CCl)C1=CCCCC1	i	?	?	-1%	10µM*	-18%
Cc1ccc(Nc2nc(N)nc(CSC(=S)N3CCN(c4ccccc4)CC3)n2)cc1	16µM*	i	1%	-15%	11%	-33%
COc1ccc(Cl)cc1Nc1sc(C(=O)c2ccccc2)c(N)c1C(=O)Nc1ccccc1	?	i	·	16µM*	·	-33%
C=C1C=C(C(F)F)n2ncc(C(=O)N3CCN(c4ccccn4)CC3)c2N1	i	i	·	3%	·	1%
CC(=O)N1c2ccc(S(=O)(=O)NCC3CCC(C(=O)Nc4cccc(F)c4)CC3)cc2CC1C (stereo not given)	·	·	·	-25%	·	-46%
SMILES	KB-V1 cytotox	KB-3-1 tox	HT1080 IDH1KD tx	TGFb SMAD3 inh	HT1080NT lethal	HepG2 viability
CCOc1ccc2c(c1)ncn2Cc1ccccc1	?	i	-8%	1%	2%	-5%
CCOC(=O)c1c(CSCc2ccccc2)oc2ccc(O)c(CN(C)C)c12	?	?	18µM*	?	21µM*	22µM*
Oc1ccc(C[C@H]2CNCCN2CCCCC2CCCCC2)cc1	?	?	23µM*	?	23µM*	-111%
CCNC(=S)NNC(=O)c1cc(-c2cccc(OC)c2)nc2ccccc12	i	i	5%	-8%	8%	-35%
Cc1cc(C)n(CC(=O)Nc2ccc(F)c(F)c2)c(=O)c1C#N	i	i	·	?	·	5%
Nc1ccc(NC(=O)c2cc(Cl)ccc2O)c(Cl)c1	i	i	·	-28%	·	-26%
Cc1ccc(C)c(OCC(O)CN2CCN(CCN3C(=O)c4cccc5cccc(c45)C3=O)CC2)c1 (stereo not given)	?	16µM*	?	?	16µM*	-99%
CCc1nnc(SC(CC)C(=O)Nc2cccc(OC)c2)c2cc3oc(C)cc3n12 (stereo not given)	·	·	·	·	·	-29%
COC(=O)c1cn(Cc2ccccc2C)nn1	i	i	-12%	-29%	1%	1.8µM*
Cc1nnc(NCc2ccccc2)c2c1nnn2Cc1ccccc1Cl	i	i	·	0%	·	2%
O=C(CSc1c2c(nc3cc(Cl)ccc13)CCCC2)NCc1ccccc1Cl	i	i	·	?	·	-28%
CCN(CC)c1ccc(-c2nc(-c3ccco3)no2)cc1[N+](=O)[O-]	i	i	·	-15%	·	-8%
N#Cc1cnn(Cc2ccccc2)c1/N=C/N1CCOCC1	i	i	-3%	0%	-2%	1%
Cc1cc(C)nc(SCC(=O)Nc2ccc(S(=O)(=O)NCCO)cc2)n1	i	i	-5%	1%	4%	-2%
